Screens as filed in PubChem BioAssay.
Myeloid diff 2 = promotes myeloid progenitor differentiation; AID 624256; calls only at 10 µM; actives 1% (n = 360,000); ER-HoxA9 myeloid progenitors, lysozyme-GFP differentiation, flow cytometry;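 active = normalized GFP-positive differentiation at or above the plate's own cutoff, the solvent-only control mean plus 3 SD; inconclusive = no clear call, values can overlap the other calls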;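 note: cells exposed to compound for four days before flow analysis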
FAS-TE inh = inhibitors of human fatty acid synthase thioesterase domain; P49327; recombinant FAS-TE, OMFH fluorogenic substrate, fluorescence endpoint; inhibition, % at 15 µM; actives 0.67% (n = 360,000); AID 602261;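 active = compounds whose normalised, plate-corrected inhibition of enzyme fluorescence in the single-dose primary screen is 50% or more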
NadD block = inhibitors of Staphylococcus aureus NadD; purified NadD enzyme, colorimetric absorbance read-out; inhibition, % at 20 µM; actives 0.78% (n = 360,000); in the data active = inhibition above about 26%
NRP1-CendR mod = alters CendR peptide binding to human NRP-1; inhibition, % at 25 µM; FAM-RPARPAR peptide binding to NRP-1, fluorescence polarization; AID 602438; O14786; actives 0.85% (n = 360,000);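 active = inhibition or corrected inhibition above about 18%, plus a signal ratio from 0.5 to 1.5, limit read from the data, passing the limit was not always enough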
Target sequence (O14786 whole entry, looked up): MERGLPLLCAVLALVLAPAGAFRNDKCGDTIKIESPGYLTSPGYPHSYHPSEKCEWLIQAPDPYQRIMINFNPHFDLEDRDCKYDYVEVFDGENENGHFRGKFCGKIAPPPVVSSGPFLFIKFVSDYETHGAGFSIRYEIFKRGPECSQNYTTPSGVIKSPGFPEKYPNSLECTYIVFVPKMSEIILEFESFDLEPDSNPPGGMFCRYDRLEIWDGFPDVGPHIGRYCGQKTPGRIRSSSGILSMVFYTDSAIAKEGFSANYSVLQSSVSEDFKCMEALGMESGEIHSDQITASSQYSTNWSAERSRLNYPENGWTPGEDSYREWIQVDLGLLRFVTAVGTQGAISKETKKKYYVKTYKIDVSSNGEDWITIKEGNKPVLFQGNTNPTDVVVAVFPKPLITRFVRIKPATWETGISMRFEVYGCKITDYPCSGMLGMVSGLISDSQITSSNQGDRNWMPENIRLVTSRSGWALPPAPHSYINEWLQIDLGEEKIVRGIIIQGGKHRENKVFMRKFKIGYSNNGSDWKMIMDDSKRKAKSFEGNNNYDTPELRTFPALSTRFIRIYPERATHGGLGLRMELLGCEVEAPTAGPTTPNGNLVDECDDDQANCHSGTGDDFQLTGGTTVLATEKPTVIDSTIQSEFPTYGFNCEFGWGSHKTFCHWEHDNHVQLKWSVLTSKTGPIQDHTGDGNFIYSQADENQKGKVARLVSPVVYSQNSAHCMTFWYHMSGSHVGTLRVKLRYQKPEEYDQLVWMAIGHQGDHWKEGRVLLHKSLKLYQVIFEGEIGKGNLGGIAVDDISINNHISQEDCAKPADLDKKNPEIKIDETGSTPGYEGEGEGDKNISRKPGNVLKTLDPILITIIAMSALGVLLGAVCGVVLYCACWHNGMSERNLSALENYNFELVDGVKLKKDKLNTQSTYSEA
CRFR2-BP antag = CRF-BP/CRF-R2 complex antagonism; AID 588475; actives 0.59% (n = 350,000); inhibition, % at 11.8 µM; HEK293 CRF-R2/CRF-BP, CRF-induced calcium fluorescence;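 active = inhibition of the ligand-induced calcium signal above about 50% at the single tested concentration, limit read from the data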
Numbers stand for hits; i = inactive; ? = inconclusive; nt = no result shown; + = active, no number. Sampled rows, rich in hits. Any-hit rate of the full collection: about 3.6%.

SMILES	Myeloid diff 2	FAS-TE inh	NadD block	NRP1-CendR mod	CRFR2-BP antag
CC(=O)Nc1nc(-c2ccc(-c3ccccc3)cc2)cs1	i	i	i	21.0	i
CCN1CCc2c(sc(NC(=S)NC(=O)c3ccc(Cl)cc3)c2C(N)=O)C1	+	i	i	i	i
COC(=O)c1ccc(N)c(N=CC2=C(O)CC(C)(C)CC2=O)c1	+	i	i	i	i
COc1cccc(-c2nc3nc(C)cc(C)n3c2NC2CCCC2)c1	i	i	i	i	nt
O=C(NNC(=O)c1ccccc1F)c1cccc(-n2cccc2)c1	i	i	i	i	i
CN(C)CCCNC(=O)/C(=C\c1ccc(-c2ccc(Br)cc2)o1)NC(=O)c1ccccc1	+	i	i	i	i
CCNC(=O)C1(C)CCCN(C(=O)c2cccc(C)c2C)C1 (stereo not drawn)	i	i	i	i	nt
NC(=O)COC(=O)c1cc(=O)[nH]c2ccc(S(=O)(=O)Nc3ccc(F)cc3)cc12	i	i	i	i	i
Cc1cc(C)c(S(=O)(=O)Nc2nnc(CC(C)C)s2)c(C)c1	i	i	i	i	i
N#CC(C#N)=Cc1cc2ccccc2nc1N1CCCCC1	i	i	i	33	i
Fc1ccc(NCc2n[nH]c(=S)n2Cc2ccccc2)cc1	i	i	i	i	i
CCOc1ccccc1N1CCN(c2nc3ccccc3nc2C(C#N)C(=O)OC)CC1 (stereo not drawn)	i	i	i	i	i
CC(C)(C)OC(=O)NCCCC[C@H](NC(=O)c1[nH]cnc1C(=O)Nc1ccc(Cl)cc1)C(=O)OC(C)(C)C	i	76	i	i	i
CCn1c(CCn2c3ccccc3c3ccccc32)n[nH]c1=S	i	i	i	40	i
CCNC(=O)C1CCCN(C(=O)c2cc(F)cc(F)c2)CC1 (stereo not drawn)	i	i	i	i	nt
COc1ccc(NC(=S)N(CCN2CCOCC2)Cc2ccccc2F)cc1	nt	i	i	24	i
O=C(Nc1nc(-c2ccc(F)c(F)c2)cs1)C1=COCCO1	i	i	i	i	i
CCC(=O)NC(=S)Nc1ccc(S(=O)(=O)NC(C)=O)cc1	i	i	i	24.7	i
COc1cc(S(=O)(=O)N(Cc2ccco2)C2CCCC2)ccc1-n1cnnn1	i	i	i	i	i
O=C(Nc1ccc2c(c1)OCCO2)C1C(=O)Nc2ccccc2C(=O)N1C1CCCCC1 (stereo not drawn)	i	nt	nt	21.0	nt
O=C(c1cccs1)N1CC=C(c2ccccc2)CC1	i	i	i	17.4	i
Cc1[nH]c(=O)c(C#N)cc1-c1csc(-c2ccccc2)n1	nt	i	i	i	51.0
Cc1cc(C)n(CCc2nc(-c3ccc(-c4ccccc4)cc3)cs2)n1	i	i	i	i	i
COc1cc(CC(=O)O)ccc1OCc1ccccc1	i	i	i	26	i
Cc1ccc(/C(C#N)=C\c2ccc(N3CCOCC3)o2)cc1	i	i	i	i	i
SMILES	Myeloid diff 2	FAS-TE inh	NadD block	NRP1-CendR mod	CRFR2-BP antag
O=C(CCCn1c(=S)[nH]c2cc3c(cc2c1=O)OCO3)N1CCN(c2ccccc2)CC1	i	i	i	i	i
CC(C)(O)C#Cc1ccc(N2C(c3ccsc3)=Cc3ccc(F)cc3C2c2c[nH]c3ccc(C#N)cc23)cc1 (stereo not drawn)	+	i	i	i	nt
N#C/C(=C\c1ccccn1)c1ccccn1	+	i	i	i	i
Cc1ccc(NC(=O)c2ccc([N+](=O)[O-])o2)c(C)c1	+	i	i	i	i
CC12CCC(=O)N1C(C(=O)Nc1ccccc1N1CCCCC1)CS2 (stereo not drawn)	i	i	i	i	i
CC1CCCN(S(=O)(=O)CCNC(=O)c2ccccc2)C1 (stereo not drawn)	i	i	i	i	i
O=C(CC(NC(=O)OCc1ccccc1)C(=O)O)OCc1ccccc1 (stereo not drawn)	i	i	i	i	i
COCCCN=C1NN=C(c2cc(C)n(-c3ccccc3F)c2C)CS1	i	i	i	i	i
COCC1CCN(C(=O)C2CCC(=O)N(Cc3cccc(F)c3)C2)CC1 (stereo not drawn)	i	i	i	26	i
Cc1csc(NC(=O)Cc2ccccc2Cl)n1	i	i	i	i	i
CNC(=O)OCc1nc(SSC(C)(C)C)n(C)c1COC(=O)NC	?	i	i	i	i
COc1ccccc1Oc1ccc(S(=O)(=O)N2CCOCC2)cc1S(=O)(=O)N1CCOCC1	i	i	i	27	i
COc1cc(CC(=O)OCC(=O)N2CCCCC2C)cc(OC)c1OC (stereo not drawn)	i	i	i	i	i
Cc1ccc2c(CC(=O)NCC(=O)Nc3c(C)cccc3C)coc2c1	i	i	i	i	50
O=c1c2c([N+](=O)[O-])cc([N+](=O)[O-])cc2sn1-c1ccc(Br)cc1	i	i	30	i	i
Cn1c(=O)oc2cc(S(=O)(=O)N3CCCC(C(=O)NCc4ccc5c(c4)OCO5)C3)ccc21 (stereo not drawn)	i	i	i	i	i
CCN(CC)C(=O)CSc1nnc(-c2c[nH]c3ccccc23)o1	i	i	i	31	i
Cc1ccc(NC(=S)Nc2ccc(F)cc2)cc1C	i	i	i	i	i
CC1CCC(NC(=O)COC(=O)c2cccnc2Cl)CC1 (stereo not drawn)	i	i	i	24	i
O=C(O)C1CC=CCC1C(=O)NCc1ccc2c(c1)OCO2 (stereo not drawn)	+	i	i	i	i
CCN(CC)c1ccc2cc(C#N)c(=O)oc2c1	i	i	i	25	i
Fc1ccc(-c2onc3ccc(C4OCCO4)cc23)cc1	i	i	i	i	i
CCOC(=O)c1csc(NC(=O)CSc2nnnn2-c2ccc(OC)cc2)n1	i	i	i	i	i
CN(CC(=O)Nc1ccccc1Br)C(=O)c1ccc2c(=O)n3c(nc2c1)CCC3	i	i	i	i	i
CCc1c(C)nc2ncnn2c1N1CCCC(C(=O)Nc2ccc(NC(C)=O)cc2)C1 (stereo not drawn)	i	i	i	29.2	i
SMILES	Myeloid diff 2	FAS-TE inh	NadD block	NRP1-CendR mod	CRFR2-BP antag
Cc1cc(C)n(-c2ccn(Cc3ccc(Cl)cc3Cl)c(=O)n2)n1	+	i	i	i	i
CC(C)N1CCc2c(sc(NC(=O)c3ccc(S(=O)(=O)N4CCOCC4)cc3)c2C#N)C1	+	i	i	i	i
COc1ccc(N(CC(=O)NCc2ccco2)C(=O)CCC(=O)Nc2ccccn2)cc1	i	i	i	21.0	i
O=C(Cn1ccc(=O)[nH]c1=O)Nc1nccs1	i	i	i	i	i
Cc1nc(N)sc1-c1csc(N(C)c2ccc(O)cc2)n1	i	i	i	i	51.3
CN(C)c1ccc(/C=C2\N=C(c3ccc(Cl)c([N+](=O)[O-])c3)NC2=O)cc1	+	i	i	i	i
Cc1ccc(NCC(=O)Nc2ccc(Br)cc2)cc1F	i	i	i	i	i
